# Pf growth 48h – Primary qHTS for delayed death inhibitors of the malarial parasite plastid, 48 hour incubation | AID 504832, 2011 | Potency, µM (titrated, usually from 28.7 µM), for the others: top-dose activity change, negative = inhibition, usual class: inhibitors | P. falciparum luciferase growth in erythrocytes, 48 h | 310,000 tested, 5.9% active; also: % is scaled to controls: 0 for no effect and ±100 for the full control effect
#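 Parasite viability was followed by luminescence of a genomically integrated firefly luciferase. Cultures held 0.1% parasitemia at 2% hematocrit (final), incubated under 5% CO2 at 37 C.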
# SARS PLP yeast – qHTS of Yeast-based Assay for SARS-CoV PLP; S. cerevisiae expressing SARS-CoV PLpro, growth rescue; Potency, µM (doses to about 32.9 µM), for the others: at the top dose activity, positive = growth rescue, usual class: activators; 330,000 tested, 0.19% active; AID 485353, 2010; calls by dose curve; also: 0% is about no effect; nearly all actives have a fitted effect of over 55% in size
# Sm TGR block – qHTS Assay for the Inhibitors of Schistosoma Mansoni Peroxiredoxins. Schistosoma mansoni thioredoxin glutathione reductase (TGR), Q962Y6. purified TGR, DTNB reduction, TNB absorbance 405 nm. Potency, µM (doses to about 114 µM), for inactives: at the top dose activity change, negative = inhibition, most hits filed as inhibitors. 360,000 tested, 3% active. AID 485364, 2010; also: % is scaled to controls: 0 for no effect and ±100 for the full control effect; nearly all actives have a fitted effect of over 60% in size
#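 First, TGR (20 nM dispensed) and NADPH were mixed with compound. Second, a 15 min room-temperature incubation followed. Third, further NADPH and then DTNB were added to start the reaction. Finally, TNB absorbance was monitored kinetically.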
# Pf growth 96h – Primary qHTS for delayed death inhibitors of the malarial parasite plastid, 96 hour incubation. P. falciparum luciferase reporter growth, 96 h. Potency, µM (series often up to 28.7 µM), for the others: at the highest dose activity change, negative = inhibition, actives largely listed as inhibitors. AID 504834, 2011. 320,000 tested, 6.9% active; also: % is scaled to controls: 0 for no effect and ±100 for the full control effect
#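 Cell-based qHTS: luciferase-tagged P. falciparum in erythrocytes (2% hematocrit, 0.05% parasitemia final) incubated with compounds for 96 hours, 37 C, 5% CO2; luciferase detection reagent then added and luminescence measured.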
# AmpC detergent – qHTS Inhibitors of AmpC Beta-Lactamase (assay with detergent). 370,000 tested, 0.041% active. Potency, µM (series often up to 114 µM), for inactives: at the top dose activity change, negative = inhibition, most hits filed as inhibitors. AID 485294, 2010. P00811. AmpC hydrolysis of nitrocefin, absorbance 480 nm, 0.01% Triton;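 also: 0% = no-compound wells and -100% = no-enzyme wells; nearly all actives have a fitted effect of over 25% in size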
# Target sequence (P00811 whole entry, looked up): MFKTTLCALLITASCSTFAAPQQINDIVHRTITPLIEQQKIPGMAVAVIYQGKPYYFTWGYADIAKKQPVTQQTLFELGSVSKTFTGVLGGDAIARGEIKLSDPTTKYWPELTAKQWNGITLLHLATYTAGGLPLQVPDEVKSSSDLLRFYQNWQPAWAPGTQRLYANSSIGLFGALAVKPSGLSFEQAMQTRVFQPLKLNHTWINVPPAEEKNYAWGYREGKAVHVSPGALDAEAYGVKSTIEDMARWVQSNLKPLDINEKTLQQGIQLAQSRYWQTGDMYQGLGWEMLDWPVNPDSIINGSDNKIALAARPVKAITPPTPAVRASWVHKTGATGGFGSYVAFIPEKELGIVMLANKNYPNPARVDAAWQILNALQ
#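 AmpC (5.3 nM in the dispensed reagent) in 20 mM phosphate pH 7.0 with 0.01% (detergent screen) or 0.0001% Triton X-100 was preincubated with compounds for 15 min at room temperature. Nitrocefin was then added from an 800 uM solution, and hydrolysis was followed at 480 nm.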
# AmpC no deterg – qHTS Inhibitors of AmpC Beta-Lactamase (assay without detergent); P00811; AmpC nitrocefin hydrolysis, absorbance 480 nm, 0.0001% Triton; Potency, µM (titrated, usually from 57.1 µM), inactives show at the top dose activity change, negative = inhibition, most hits filed as inhibitors; 330,000 tested, 0.52% active;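 also: plate controls were no compound for no effect and no enzyme for full effect; nearly all actives have a fitted effect of over 20% in size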
#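 20 mM phosphate pH 7.0 + 0.01% (detergent screen) or 0.0001% Triton X-100; 5.3 nM AmpC reagent; cpd preinc 15 min RT; nitrocefin (800 uM stock) to start; A480 q20 s × 4 min; Activity was normalised to no-enzyme and no-compound control wells.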
# * = called active by the depositor; ? = inconclusive; / = no result shown; ! = not confirmed by another sample; [ ] = another dose, or the depositor's remark. In the library only some 12% were active in any assay of this set; here they are far more common. Unless noted, calls follow the shape of the dose curve; as a rule, active = well fitted curve in the direction sought with a large enough effect; inconclusive = small, poorly fitted or top-dose-only effect, or another doubt; inactive = no such curve, though single readings can be large; an effect the other way counts as inactive or inconclusive. Potency is read from the fitted curve at half-maximal effect.
SMILES,Pf growth 48h,SARS PLP yeast,Sm TGR block,Pf growth 96h,AmpC detergent,AmpC no deterg
CCC(=O)c1cc2c(cc1NC(=O)c1ccccc1F)OCCO2,/,/,4%,/,0%,/
CC(=O)c1ccc2c(c1)Cc1cc(C(C)=O)ccc1-2,271%,10%,5%,5.2µM*,-8%,-21%
O=C(NCCCN1CCOCC1)c1onc(CSc2nc3ccccc3[nH]2)c1C(=O)NCCCN1CCOCC1,22%,-7%,0%,74%,-15%,-12%
COc1ccc(C(=O)CN2C(=O)C(C)(C)Oc3ccc(C(=O)N4CCCCCC4)cc32)cc1,/,-1%,17%[11.4 µM],9.3µM*,?,95%
COc1cc2c(-c3ccc4cc[nH]c4c3)c(-c3ccsc3)oc(=O)c2cc1OC,?,-2%,-4%,2.3µM*,3%,0%
CCOc1cc(/C=C(\C#N)C(=O)Nc2ccccn2)ccc1O,32%,-3%,18µM*,14%,?,-15%
Cc1onc(-c2ccccc2Cl)c1C(=O)Nc1ccc(-c2cn3cccnc3n2)cc1,10µM*,5%,0%,?,?,72%
COc1ccccc1N(Cc1ccccc1)S(=O)(=O)c1cccc(C(=O)NC2CC(C)(C)NC(C)(C)C2)c1,5.9µM*,2%,0%,4.7µM*,?,?
COc1ccc(-c2nnc3ccc(SC)nn23)cc1,71%,-12%,9%,4.7µM*,-7%,16%
COc1cc(/C=C(\C#N)C(=O)Nc2ccccn2)ccc1O,13%,2%,14µM*,8%,-1%,-7%
CC1CCN(C(=O)c2ccc(Br)c(S(=O)(=O)N3CCOCC3)c2)CC1,-9%,0%,-3%,8%,-10%,29%
N#Cc1c(-c2ccc(Br)cc2)cc(-c2cccnc2)nc1N,11%,17%,3%,39%,-3%,-11%
Fc1ccc(Oc2nnnn2-c2ccccc2)cc1,11%,0%,/,35%,-4%,-8%
Cc1ccc(S(=O)(=O)C(CNC(=O)C(=O)NCc2ccc(Cl)cc2)c2ccco2)cc1 (stereo not drawn),/,/,?,/,-3%,/
COc1ccc(-c2cc(C(=O)NNC(=O)c3csc(N4CCOCC4)n3)c3ccccc3n2)cc1,?,-1%,11%,?,-15%,115%
C/C(=N\Nc1cccc2ccccc12)c1c(O)n(Cc2ccccc2)c(=O)[nH]c1=O,15µM*,-25%,13µM*,?,-14%,-38%
COC(=O)c1cc(C)nc2c1C(=O)C(=O)C=C2N1CCOCC1,13µM*,11%,?,-2%,1%,-15%
O=C(Nc1ccc(Nc2ccncc2)cc1)c1ccc([N+](=O)[O-])cc1,2.6µM*,1%,-3%,1.7µM*,2%,-24%
CCn1c(/N=C/c2c[nH]c3ccccc23)nc2ccccc21,12%,-5%,-18%,1.9µM*,?,2%
Cc1cccc(NC2=C(NCCO)C(=O)c3ccccc3C2=O)c1,4.7µM*,-18%,-13%,-14%,-6%,0%
Cc1ccc(NC(=O)COC(=O)c2ccc(=O)n(Cc3ccccc3)n2)cc1F,-3%,-3%,-7%,27%,-18%,-1%
CC1N=C2c3ccccc3N=C(SCC(=O)NCCc3ccc(Cl)cc3)N2C1=O (stereo not drawn),/,/,2%,/,10%,/
Cc1oc(-c2ccccc2Cl)nc1CS(=O)(=O)CC(=O)NC1CCCC1,?,-2%,45µM*,?,2%,27%
CCCOc1ccc(NC(=O)CC2C(=O)N(Cc3ccccc3)C(=S)N2Cc2cccs2)cc1 (stereo not drawn),?,11%,0%,?,1%,-58%
O=C(CCCN1CCC2(CC1)C(=O)NCN2c1ccccc1)c1ccc(F)cc1,/,-1%,2%,/,?,-25%
SMILES,Pf growth 48h,SARS PLP yeast,Sm TGR block,Pf growth 96h,AmpC detergent,AmpC no deterg
S=c1[nH]ccn1-c1c(Cl)cccc1Cl,39%,1%,5%,2%,8%,-1%
O=C(C[C@H]1C/C=C\C[C@@H](Cc2ccc(F)cc2)C(=O)OC[C@@H]2CCCN2C1=O)NCCO,/,1%,/,/,/,199%
CCOC(=O)C1=C(C)N(c2ccccc2)C(=O)/C1=C\c1ccco1,20%,-1%,45µM*,?,-4%,-10%
Cc1ccc(-c2ccc(CCC(=O)O)n2-c2cccc(C(=O)O)c2)cc1,105%,1%,13µM*,4%,-7%,-13%
O=C(c1ccco1)N1CCN(/C(=N/S(=O)(=O)c2cccs2)c2ccccc2Cl)CC1,-2%,1%,-32%,?,6%,7.1µM*
COc1ccc2nc(Nc3nc(CSc4nc5ccccc5[nH]4)cc(=O)[nH]3)nc(C)c2c1,?,1%,-10%,10µM*,-11%,84%
O=C(CCCO)CCCCCCCCC[C@H]1N[C@H](CO)[C@@H](O)[C@@H]1O,9%,-1%,13%,-10%,-6%,-17%
Cc1ccc(NC(=O)c2ccc3[nH]c(=O)c(=O)[nH]c3c2)nc1,26%,-3%,3%,21%,1%,-2%
Cn1nccc1-c1cc(Cl)cc(Cl)c1O,8%,-2%,6%,2%,7%,-24%
CC(C)n1cc([C@@H]2C[C@H]3CN(Cc4cccc(Cl)c4)C(=O)[C@]34CCCN24)cn1,?,0%,4%[57.1 µM],?,-2%,141%
O=C(CSc1nc2ccc(Cl)cc2[nH]1)c1c[nH]c2ccccc12,-10%,0%,3%,14%,0%,-55%
O=C(O)c1cccc(NC2=C(n3nnc4ccccc43)C(=O)c3ccccc3C2=O)c1,5.2µM*,0%,45µM*,1.9µM*,-7%,-1%
CC(=O)C1=C(C)OC(N)=C(C#N)C1c1ccncc1 (stereo not drawn),-18%,3%,43%,-23%,?,-9%
COc1ccc(Br)cc1C1CC(=O)N2CN(C)CSC2=C1C#N (stereo not drawn),/,0%,?,?,?,-28%
CC(C)(C)c1csc(NC(=O)c2ccc(Cl)s2)n1,3.7µM*,-12%,-3%,/,-1%,-43%
O=C(O)CCCCCCCCCCCNC(=O)NC12CC3CC(CC(C3)C1)C2,30%,2%,-7%,2.1µM*,0%,-12%

# Bioassay records as filed in PubChem BioAssay.
